# In the supplement of paper PMC10849652:
# Of roughly 7,900 targets only a part is listed; those with a hit were picked by preference. About 0.6% of all pairs of compound and target were hits. Values without a mark were called inactive.
# Experiments:
# Test in all cases: log2 fold change, soluble protein after heating vs DMSO (PISA); higher = thermal stabilisation; K562 cells, 10 uM, 30 min; active = over 0.2 and 3.5 SD of the protein, either way, in both replicates (recomputed)
# saracatinib = compound: CN1CCN(CCOc2cc(OC3CCOCC3)c3c(Nc4c(Cl)ccc5c4OCO5)ncnc3c2)CC1 [saracatinib]
# Method in brief: (§1)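 Soluble protein was quantified by TMTpro 16plex LC-MS/MS after channel sums were equalised. It was obtained as the supernatant after 21,000xg for 90 min from pooled aliquots of K562 cells (2×10^6 cells/mL, 10 μM compound, 30 min) heated for 3 min across 48°C-58°C and extracted in PBS with 0.5% NP-40 at 4°C. Thermal stability values are relative to control samples and come from duplicates. They are given as log2 fold changes.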
# sotrastaurin = compound: CN1CCN(c2nc(C3=C(c4c[nH]c5ccccc45)C(=O)NC3=O)c3ccccc3n2)CC1 [sotrastaurin]
# Method in brief: as §1
# alvocidib = compound: CN1CC[C@H](c2c(O)cc(O)c3c(=O)cc(-c4ccccc4Cl)oc23)[C@H](O)C1 [alvocidib]
# Method in brief: as §1
# Tubastatin A = compound: CN1CCc2c(c3ccccc3n2Cc2ccc(C(=O)NO)cc2)C1 [Tubastatin A]
# Method in brief: as §1
# [1] = compound: CNC(=O)C1=CC=CC=C1NC2=NC(=NC=C2Cl)NC3=C(C=C(C=C3)N4CCOCC4)OC
# Method in brief: as §1
# defactinib = compound: CNC(=O)c1ccc(Nc2ncc(C(F)(F)F)c(NCc3nccnc3N(C)S(C)(=O)=O)n2)cc1 [defactinib]
# Method in brief: as §1
# rucaparib = compound: CNCc1ccc(-c2[nH]c3cc(F)cc4c3c2CCNC4=O)cc1 [rucaparib]
# Method in brief: as §1
# [2] = compound: CNc1nc(-c2ccc3c(N)n[nH]c3c2)cc(N2C[C@@H](C(=O)NC3CCCCC3)CC[C@H]2C)n1
# Method in brief: as §1
# encorafenib = compound: COC(=O)N[C@@H](C)CNc1nccc(-c2cn(C(C)C)nc2-c2cc(Cl)cc(NS(C)(=O)=O)c2F)n1 [encorafenib]
# Method in brief: as §1
# [3] = compound: COC(=O)[C@H](CCSC)NC(=O)C1=C(C=C(C=C1)NC[C@H](CS)N)C2=CC=CC=C2
# Method in brief: as §1
# [4] = compound: COC1=CC=C(C=C1)CN2C=CC3=C2C=C(C=C3)C(=O)NO
# Method in brief: as §1
# filanesib = compound: CON(C)C(=O)N1N=C(c2cc(F)ccc2F)S[C@@]1(CCCN)c1ccccc1 [filanesib]
# Method in brief: as §1
# zotarolimus = compound: CO[C@H]1C[C@@H]2CC[C@@H](C)[C@@](O)(O2)C(=O)C(=O)N2CCCC[C@H]2C(=O)O[C@H]([C@H](C)C[C@@H]2CC[C@H](n3cnnn3)[C@H](OC)C2)CC(=O)[C@H](C)/C=C(\C)[C@@H](O)[C@@H](OC)C(=O)[C@H](C)C[C@H](C)/C=C/C=C/C=C/1C [zotarolimus]
# Method in brief: as §1
# idasanutlin = compound: COc1cc(C(=O)O)ccc1NC(=O)[C@@H]1N[C@@H](CC(C)(C)C)[C@](C#N)(c2ccc(Cl)cc2F)[C@H]1c1cccc(Cl)c1F [idasanutlin]
# Method in brief: as §1
# alisertib = compound: COc1cc(Nc2ncc3c(n2)-c2ccc(Cl)cc2C(c2c(F)cccc2OC)=NC3)ccc1C(=O)O [alisertib]
# Method in brief: as §1
# [5] = compound: COc1cc2nc(-c3cc(F)ccc3O)nc(N[C@@H]3CNC[C@H]3C(C)(C)O)c2cc1OC
# Method in brief: as §1
# gefitinib = compound: COc1cc2ncnc(Nc3ccc(F)c(Cl)c3)c2cc1OCCCN1CCOCC1 [gefitinib]
# Method in brief: as §1
# [6] = compound: COc1cccc2cc(-c3nc([C@H]4CC[C@H](C(=O)O)CC4)n4ncnc(N)c34)[nH]c12
# Method in brief: as §1
# lapatinib = compound: CS(=O)(=O)CCNCc1ccc(-c2ccc3ncnc(Nc4ccc(OCc5cccc(F)c5)c(Cl)c4)c3c2)o1 [lapatinib]
# Method in brief: as §1
# pictilisib = compound: CS(=O)(=O)N1CCN(Cc2cc3nc(-c4cccc5[nH]ncc45)nc(N4CCOCC4)c3s2)CC1 [pictilisib]
# Method in brief: as §1
# Chain of UniProt O95747 (O95747 whole entry, looked up): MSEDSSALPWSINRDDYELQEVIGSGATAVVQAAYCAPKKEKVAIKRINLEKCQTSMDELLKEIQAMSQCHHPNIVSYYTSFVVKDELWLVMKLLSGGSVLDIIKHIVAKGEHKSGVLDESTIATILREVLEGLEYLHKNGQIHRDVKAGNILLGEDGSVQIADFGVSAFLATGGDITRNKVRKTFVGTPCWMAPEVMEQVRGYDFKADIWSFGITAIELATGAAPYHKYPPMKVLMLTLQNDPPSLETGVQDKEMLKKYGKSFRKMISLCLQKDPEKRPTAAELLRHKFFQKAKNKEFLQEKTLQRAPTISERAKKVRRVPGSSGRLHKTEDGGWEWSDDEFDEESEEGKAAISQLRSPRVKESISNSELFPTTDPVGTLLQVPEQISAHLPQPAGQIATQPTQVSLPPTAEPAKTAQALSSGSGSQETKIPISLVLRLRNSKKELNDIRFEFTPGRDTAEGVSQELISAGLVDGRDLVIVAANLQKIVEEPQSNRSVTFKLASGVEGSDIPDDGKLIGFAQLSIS
# Chain of UniProt O95169 (O95169 whole entry, looked up): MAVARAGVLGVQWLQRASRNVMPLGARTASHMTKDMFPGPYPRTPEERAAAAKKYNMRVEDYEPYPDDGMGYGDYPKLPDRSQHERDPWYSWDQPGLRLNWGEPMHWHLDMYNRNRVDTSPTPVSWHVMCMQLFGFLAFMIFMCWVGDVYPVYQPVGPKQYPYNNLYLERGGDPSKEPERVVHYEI
# Chain of UniProt Q16795 (Q16795 whole entry, looked up): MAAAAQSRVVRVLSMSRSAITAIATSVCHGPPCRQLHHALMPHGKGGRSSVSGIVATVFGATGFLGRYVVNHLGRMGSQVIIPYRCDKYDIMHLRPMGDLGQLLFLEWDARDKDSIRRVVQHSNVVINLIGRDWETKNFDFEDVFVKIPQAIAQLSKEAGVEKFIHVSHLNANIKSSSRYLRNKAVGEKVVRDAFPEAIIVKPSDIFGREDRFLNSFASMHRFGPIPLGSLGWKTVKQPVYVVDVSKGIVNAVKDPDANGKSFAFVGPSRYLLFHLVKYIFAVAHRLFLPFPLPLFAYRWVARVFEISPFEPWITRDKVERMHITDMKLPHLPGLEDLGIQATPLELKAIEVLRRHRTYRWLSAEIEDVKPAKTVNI
# Chain of UniProt Q96BN8 (Q96BN8 whole entry, looked up): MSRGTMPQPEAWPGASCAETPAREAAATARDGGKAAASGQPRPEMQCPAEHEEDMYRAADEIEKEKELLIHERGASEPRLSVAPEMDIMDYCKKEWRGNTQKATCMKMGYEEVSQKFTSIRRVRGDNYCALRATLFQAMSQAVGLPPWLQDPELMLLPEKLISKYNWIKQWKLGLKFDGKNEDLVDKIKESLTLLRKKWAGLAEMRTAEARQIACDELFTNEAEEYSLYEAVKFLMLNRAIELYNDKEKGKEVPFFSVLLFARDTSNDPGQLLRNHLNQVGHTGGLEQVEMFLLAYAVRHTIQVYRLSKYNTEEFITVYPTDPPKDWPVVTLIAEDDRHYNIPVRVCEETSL
# Chain of UniProt O43809 (O43809 whole entry, looked up): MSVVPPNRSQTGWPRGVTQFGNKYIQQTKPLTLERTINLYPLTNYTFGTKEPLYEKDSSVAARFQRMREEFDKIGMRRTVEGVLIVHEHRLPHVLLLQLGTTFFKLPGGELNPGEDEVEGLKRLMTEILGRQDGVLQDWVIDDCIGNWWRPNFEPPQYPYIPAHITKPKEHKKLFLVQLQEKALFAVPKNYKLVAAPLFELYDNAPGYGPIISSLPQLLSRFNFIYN
# Chain of UniProt P51956 (P51956 whole entry, looked up): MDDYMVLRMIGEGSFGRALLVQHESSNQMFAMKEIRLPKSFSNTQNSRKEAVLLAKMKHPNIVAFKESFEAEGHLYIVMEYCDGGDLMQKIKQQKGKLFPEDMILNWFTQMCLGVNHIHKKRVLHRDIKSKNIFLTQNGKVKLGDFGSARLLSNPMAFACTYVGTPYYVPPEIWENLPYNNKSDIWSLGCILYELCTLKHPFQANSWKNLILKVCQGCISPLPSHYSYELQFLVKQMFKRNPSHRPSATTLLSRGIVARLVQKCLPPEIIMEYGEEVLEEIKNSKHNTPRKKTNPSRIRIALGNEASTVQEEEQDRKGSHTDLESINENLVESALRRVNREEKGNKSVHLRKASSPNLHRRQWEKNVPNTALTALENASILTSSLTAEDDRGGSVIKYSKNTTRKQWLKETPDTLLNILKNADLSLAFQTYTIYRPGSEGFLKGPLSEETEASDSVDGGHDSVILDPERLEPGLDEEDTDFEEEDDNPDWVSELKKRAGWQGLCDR
# Chain of UniProt O00217 (O00217 whole entry, looked up): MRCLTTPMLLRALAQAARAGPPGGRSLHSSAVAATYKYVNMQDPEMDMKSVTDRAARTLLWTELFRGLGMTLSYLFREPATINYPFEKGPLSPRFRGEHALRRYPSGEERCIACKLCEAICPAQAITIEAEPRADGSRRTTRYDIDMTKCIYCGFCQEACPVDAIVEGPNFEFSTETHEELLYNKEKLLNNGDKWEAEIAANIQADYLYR
# Chain of UniProt Q15738 (Q15738 whole entry, looked up): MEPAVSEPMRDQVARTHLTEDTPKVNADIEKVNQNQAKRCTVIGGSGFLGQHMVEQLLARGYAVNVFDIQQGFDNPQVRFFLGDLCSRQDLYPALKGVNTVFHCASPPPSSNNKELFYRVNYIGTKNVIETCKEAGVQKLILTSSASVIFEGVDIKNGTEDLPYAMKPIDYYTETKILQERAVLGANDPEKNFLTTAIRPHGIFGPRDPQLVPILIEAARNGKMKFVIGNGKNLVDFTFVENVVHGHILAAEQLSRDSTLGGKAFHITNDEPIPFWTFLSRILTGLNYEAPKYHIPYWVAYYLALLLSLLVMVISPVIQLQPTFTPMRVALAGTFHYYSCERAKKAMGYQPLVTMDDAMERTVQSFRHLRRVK
# Chain of UniProt O43181 (O43181 whole entry, looked up): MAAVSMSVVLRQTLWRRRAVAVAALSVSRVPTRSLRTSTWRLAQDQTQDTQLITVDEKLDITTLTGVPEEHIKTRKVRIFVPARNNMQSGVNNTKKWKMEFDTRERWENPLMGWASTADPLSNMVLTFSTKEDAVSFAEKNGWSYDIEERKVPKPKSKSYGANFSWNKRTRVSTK
# Chain of UniProt Q8NCE2 (Q8NCE2 whole entry, looked up): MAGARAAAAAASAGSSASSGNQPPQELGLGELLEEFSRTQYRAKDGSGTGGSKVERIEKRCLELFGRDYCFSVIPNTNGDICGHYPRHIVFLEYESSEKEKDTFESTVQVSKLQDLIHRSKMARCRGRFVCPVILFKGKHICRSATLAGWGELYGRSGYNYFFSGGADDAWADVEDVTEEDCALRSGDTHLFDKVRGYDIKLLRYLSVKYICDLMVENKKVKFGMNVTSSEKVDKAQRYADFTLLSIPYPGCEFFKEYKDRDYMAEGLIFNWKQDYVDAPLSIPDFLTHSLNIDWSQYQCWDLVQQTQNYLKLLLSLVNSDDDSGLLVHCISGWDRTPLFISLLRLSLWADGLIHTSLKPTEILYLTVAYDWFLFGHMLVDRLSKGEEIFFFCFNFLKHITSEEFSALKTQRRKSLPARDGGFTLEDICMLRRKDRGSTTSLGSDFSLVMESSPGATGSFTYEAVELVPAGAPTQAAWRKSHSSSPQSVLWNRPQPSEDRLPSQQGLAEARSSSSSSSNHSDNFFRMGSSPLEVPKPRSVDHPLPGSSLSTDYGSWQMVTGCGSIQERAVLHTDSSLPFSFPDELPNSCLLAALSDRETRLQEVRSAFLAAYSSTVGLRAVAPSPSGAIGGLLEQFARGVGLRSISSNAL
# Chain of UniProt Q8N6M0 (Q8N6M0 whole entry, looked up): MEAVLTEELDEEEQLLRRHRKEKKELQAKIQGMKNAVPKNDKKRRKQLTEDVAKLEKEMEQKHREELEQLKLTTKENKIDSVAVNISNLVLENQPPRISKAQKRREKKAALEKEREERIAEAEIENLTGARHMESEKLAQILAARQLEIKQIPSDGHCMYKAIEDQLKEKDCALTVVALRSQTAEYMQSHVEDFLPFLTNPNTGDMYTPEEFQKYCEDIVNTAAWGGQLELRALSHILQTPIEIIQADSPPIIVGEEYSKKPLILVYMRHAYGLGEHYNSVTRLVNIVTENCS
# Chain of UniProt Q8N543 (Q8N543 whole entry, looked up): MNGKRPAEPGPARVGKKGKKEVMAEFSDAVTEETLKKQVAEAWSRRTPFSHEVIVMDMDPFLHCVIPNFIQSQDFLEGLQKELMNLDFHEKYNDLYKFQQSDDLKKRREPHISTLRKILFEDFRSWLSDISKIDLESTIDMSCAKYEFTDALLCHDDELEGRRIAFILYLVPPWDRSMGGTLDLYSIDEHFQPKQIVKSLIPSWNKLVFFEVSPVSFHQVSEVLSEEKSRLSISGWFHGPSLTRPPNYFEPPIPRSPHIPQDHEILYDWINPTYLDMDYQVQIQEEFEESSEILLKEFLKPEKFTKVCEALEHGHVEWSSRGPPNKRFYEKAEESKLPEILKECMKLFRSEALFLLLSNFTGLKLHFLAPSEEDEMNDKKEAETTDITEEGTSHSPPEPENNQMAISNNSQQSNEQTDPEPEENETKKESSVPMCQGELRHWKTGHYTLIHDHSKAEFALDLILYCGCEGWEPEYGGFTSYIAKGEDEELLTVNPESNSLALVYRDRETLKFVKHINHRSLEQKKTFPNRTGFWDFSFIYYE
Target,log2 fold change (saracatinib),log2 fold change (sotrastaurin),log2 fold change (alvocidib),log2 fold change (Tubastatin A),log2 fold change [1],log2 fold change (defactinib),log2 fold change (rucaparib),log2 fold change [2],log2 fold change (encorafenib),log2 fold change [3],log2 fold change [4],log2 fold change (filanesib),log2 fold change (zotarolimus),log2 fold change (idasanutlin),log2 fold change (alisertib),log2 fold change [5],log2 fold change (gefitinib),log2 fold change [6],log2 fold change (lapatinib),log2 fold change (pictilisib)
NUMA1 (UniProt Q14980),-0.069,-0.235,-0.063,0.14,-0.057,-0.017,0.118,0.055,0.174,-0.009,0.002,0.266,0.13,0.07,-0.088,-0.223,-0.001,-0.247,0.062,0.021
MTMR14 (UniProt Q8NCE2),-0.037,-0.042,-0.059,0,0.008,-0.058,-0.017,-0.064,-0.026,0.038,0.007,0.026,-0.04,0.02,-0.04,0.069,-0.02,0.017,-0.075,0.083
OXSR1 (UniProt O95747),-0.048,0.004,-0.094,0.038,-0.061,-0.093,0.001,0.033,0.042,-0.051,0.014,-0.009,-0.007,-0.068,-0.073,0.018,-0.007,0.034,-0.033,0.028
MRPS22 (UniProt P82650),-0.098,-0.122,-0.051,-0.006,-0.038,0.058,0.143,0.169,0.064,-0.051,0.041,0.05,0.071,-0.301 (active),0.015,0.019,-0.017,-0.019,0.038,-0.03
NEK3 (UniProt P51956),0.022,-0.125,-0.169,-0.194,-0.027,-0.182,-0.013,0.007,0,0.036,0.058,-0.297,0.217,0.116,0.074,0.07,0.086,-0.196,0.061,0.161
OTUD6B (UniProt Q8N6M0),-0.009,-0.035,-0.147,-0.007,-0.008,-0.138,0.019,0.001,0.122,-0.055,0.016,-0.025,0.1,-0.012,0.005,0.005,-0.017,-0.013,-0.028,0.017
OGFOD1 (UniProt Q8N543),0.007,0.024,-0.026,-0.163,0.012,-0.027,-0.051,-0.028,-0.028,0.041,-0.294 (active),-0.05,-0.02,-0.038,-0.021,0.001,0.015,0.041,-0.034,0.065
NUDT21 (UniProt O43809),0.028,0.024,-0.017,0.01,-0.166,0.045,0.004,-0.025,-0.015,-0.034,-0.003,0.027,0.013,0.006,-0.077,0.102,-0.019,0.031,-0.019,0.017
NDUFS8 (UniProt O00217),-0.011,-0.061,-0.081,-0.04,-0.037,-0.009,-0.093,0.017,0.059,-0.026,-0.07,-0.122,-0.003,-0.147,-0.15,-0.069,-0.028,0.081,0.01,0.018
NDUFS4 (UniProt O43181),0.117,0.1,0.049,-0.082,-0.025,0.035,0.011,-0.074,-0.051,0.079,-0.018,-0.019,-0.022,0.035,-0.074,-0.077,-0.008,0.036,0.029,-0.122
MRPL50 (UniProt Q8N5N7),0.148,-0.048,0.066,0.133,-0.011,0.04,0.063,-0.065,-0.01,0.061,-0.03,0.078,0.202,-0.122,-0.078,-0.719 (active),0.004,-0.022,0.42,-0.067
MRPS33 (UniProt Q9Y291),-0.033,-0.077,-0.038,0.02,-0.018,0.087,0.119,0.04,0.024,0.02,-0.033,0.002,0.043,-0.167,-0.052,-0.057,0,0.008,0.036,-0.1
NDUFB8 (UniProt O95169),-0.064,0.071,-0.077,-0.016,0.002,-0.037,0.003,-0.073,0.016,-0.048,-0.042,0.004,-0.005,0.069,-0.04,-0.141,-0.023,0.06,-0.036,-0.034
NDUFA9 (UniProt Q16795),-0.003,-0.008,-0.022,-0.013,-0.034,-0.011,-0.038,0.036,0.048,-0.004,-0.002,-0.116,0.008,-0.229 (active),-0.04,-0.008,-0.055,0.014,-0.052,-0.024
NSDHL (UniProt Q15738),-0.07,0.043,-0.051,-0.004,0.072,-0.037,-0.094,0.041,-0.019,-0.021,0.006,-0.11,0.04,0.208,0.033,-0.062,0.021,0,0.185,0.023
OTULIN (UniProt Q96BN8),-0.029,-0.044,0.046,0.019,-0.009,-0.029,0.02,-0.053,-0.012,-0.012,0.022,-0.044,-0.024,-0.005,0.086,0.014,0,-0.045,0.048,0.023
